Common to all, as to assay: NCI-60 one-dose screen, 48 h (100 = growth as untreated, 0 = no growth, -100 = all killed)
Settings in all cases: 10 µM unless noted

Assay [1] has as its system SR leukemia.
The test system of assay [2] is RPMI-8226 leukemia.
In assay [3] the test system is OVCAR-8 ovarian.
Assay [4] concerns OVCAR-5 ovarian.
The subject of assay [5] is OVCAR-4 ovarian.
In assay [6] the test system is SK-OV-3 ovarian.
The subject of assay [7] is IGROV1 ovarian.
The subject of assay [8] is OVCAR-3 ovarian.
The test system of assay [9] is HS 578T breast.
Assay [10] deals with NCI/ADR-RES ovarian.

Each structure is given as a SMILES string. This is part of a sample that, as a whole, favours compounds with a hit. Of some 83,000 tested, about 20% had one in any assay.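 Cells were grown in 96-well plates and exposed to the test compound at a single concentration for 48 hours; results are reported as percent growth, with values below 10 considered active.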 Values without a mark were called inactive. Active and inactive are the calls of the source.

On to `Cn1c(O)c(C=NCCN=Cc2c(O)n(C)c(=O)n(C)c2=O)c(=O)n(C)c1=O`, for which the growth in assay [1] was -21.9% (active); in assay [2], 80.6%; in [3] it was 103%; in assay [4], 83.7%; in assay [5] it was 112%; in [6], 107%. Also, the growth in assay [7] was 106%; in assay [8], 102%; in assay [9] it was 112%; in assay [10], 104%.

On to `CC/C(=C(/c1ccc(Cl)cc1)c1ccc(OCCN2CCCC2)cc1)c1ccc(OC)cc1`, for which the growth was -16.1% (active) in assay [1]; 12.2% in assay [2]; 69.4% in assay [3]; 72.9% in [4]; 72.6% in assay [5]; 101% in assay [6]. Further, the growth in assay [7] is 81.8%; in [8], 78.7%; in assay [9], 100%; in assay [10], 66.7%.

Take `CCCC(=O)NC(c1ccc2c(c1)OCO2)c1ccc2cccnc2c1O` (stereo not given): the growth in assay [1] is -16.1% (active); in [2], 13.1%; in assay [3] it was 9.28% (active); in assay [4], 34.2%; in assay [5] it was 14.5%; in [6], 14.8%. Moreover, the growth was 5.54% (active) in assay [7], 36.9% in assay [8], 58.6% in assay [9] and 3.18% (active) in assay [10].

Take `Oc1ccc(CCn2c(O)c(/C=C3\CN=c4ccccc4=N3)sc2=S)cc1`: the growth in assay [1] was 20.9%; in assay [2], 33.8%; in [3], 86.8%; in [4], 95.6%; in assay [5] it was 80.5%; in assay [6], 79.5%. The growth in assay [7] is 39.9%; in [8], 44.7%; in [9] it was 68.5%; in [10], 65.7%.

Regarding `COc1cc2c(c(OC)c1OC)C(=O)CC(c1cccc(NC(=O)c3ccc(Br)cc3)c1)O2` (stereo not given), the growth in assay [1] was 3.88% (active); in assay [2], -4.85% (active); in assay [3] it was 14.1%; in assay [4] it was 95.4%; in assay [5] it was 53.9%; in [6], 74.7%. Further, the growth in assay [7] is 45.9%; in [8] it was 46.5%; in [9] it was 71%; in assay [10], 8.47% (active).

Regarding `O=C1/C(=C/c2ccc(-c3ccc(Br)cc3)o2)SC(=S)N1CCc1ccc(O)cc1`, the growth was 19.2% in assay [1]; 75.7% in [2]; 4.49% (active) in assay [3]; 86% in [4]; 38.3% in assay [5]; 76.2% in assay [6]. The growth in [7] was 45.2%; in assay [8], 44.3%; in [9], 59.7%; in assay [10], 81.7%.

For `Cn1ccc2c3c(ccc21)CC3=O`, the growth in assay [1] was 108%; in assay [2], 106%; in [3] it was 107%; in [4], 102%; in assay [5], 119%; in assay [6], 113%. Moreover, the growth in assay [7] is 112%; in assay [8], 117%; in assay [9], 121%; in assay [10], 115%.

As for `O=C1Nc2ccc(I)cc2C1=O`, the growth in [1] is 100%; in assay [2], 144%; in [3], 90.7%; in [4], 98.6%; in assay [5], 101%; in [6], 108%. Further, the growth in assay [7] is 46.6%; in [8], 74.7%; in assay [9], 97.8%; in assay [10] it was 97.2%.

Take `CC(C)CCC[C@@H](C)[C@H]1CC[C@H]2[C@@H]3CC=C4C[C@@H](C(C(=O)O)C(=O)O)CC[C@]4(C)[C@H]3CC[C@]12C`: the growth in [1] is -39.7% (active); in [2], -26.9% (active); in assay [3] it was -19.8% (active); in [4], 45.2%; in assay [5] it was 0.439% (active); in assay [6], -5.5% (active). Also, the growth in assay [7] was -35.5% (active); in [8], -73.5% (active); in [9], -12.7% (active); in [10], -1.29% (active).

For `N#Cc1c(-c2ccc(Cl)cc2)nc(NN=Cc2cccc(O)c2)nc1N1CCOCC1`, the growth was 4.7% (active) in assay [1]; 37.4% in assay [2]; 65.4% in assay [3]; 97.4% in assay [4]; 72.4% in assay [5]; 98% in [6]. Also, the growth in assay [7] is 64.9%; in [8], 77.7%; in assay [9], 89.4%; in assay [10], 64.9%.

For `COc1ccc(-c2nc3c(c(-c4ccccc4)nn3-c3ccccc3)c(-c3ccc(N4CCOCC4)cc3)c2C#N)cc1`, the growth in [1] was 110%; in assay [2] it was 89.8%; in [3], 105%; in assay [4], 102%; in assay [5], 106%; in assay [6], 119%. Besides, the growth in [7] is 109%; in [8], 115%; in [9], 106%; in [10], 111%.

As for `CCC(C)N(c1ccc(Cl)cc1)c1nc(-c2ccc(Br)cc2)cs1` (stereo not given), the growth is 83.5% in assay [1]; 82.8% in [2]; 96.7% in assay [3]; 103% in assay [4]; 96.5% in [5]; 92.5% in assay [6]. Moreover, the growth is 82.1% in assay [7], 107% in [8], 91.3% in assay [9] and 102% in assay [10].

On to `NC(=O)c1c(NC(=O)c2ccccc2)sc2c1CCC(=O)C2`, for which the growth in [1] was 7.6% (active); in [2], -10.3% (active); in assay [3] it was 17.2%; in assay [4], 20.3%; in [5], -5.57% (active); in assay [6], 50.9%. In addition, the growth is 27.1% in assay [7], 7.93% (active) in [8], 24.5% in assay [9] and 7.2% (active) in [10].

The record behind these values is PubChem BioAssay (NCI).
